Results reported in PubChem BioAssay (NCI).
Compounds without any hit were thinned out: in the full panel of roughly 83,000, 20% have a hit.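 Compound tested at a single concentration for 48 hours in 96-well plates; a percent growth value below 10 was scored as active.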 The source made the active and inactive calls.

What was measured:
Assay in all cases: NCI-60 one-dose screen, 48 h (100 = growth as untreated, 0 = no growth, -100 = all killed)
Conditions in all cases: 10 µM unless noted
SR leukemia = system: SR leukemia
RPMI-8226 leukemia = system: RPMI-8226 leukemia
OVCAR-8 ovarian = system: OVCAR-8 ovarian
OVCAR-5 ovarian = system: OVCAR-5 ovarian
OVCAR-4 ovarian = system: OVCAR-4 ovarian
SK-OV-3 ovarian = system: SK-OV-3 ovarian
IGROV1 ovarian = system: IGROV1 ovarian
OVCAR-3 ovarian = system: OVCAR-3 ovarian
HS 578T breast = system: HS 578T breast
NCI/ADR-RES ovarian = system: NCI/ADR-RES ovarian
T-47D breast = system: T-47D breast
BT-549 breast = system: BT-549 breast
MDA-MB-435 melanoma = system: MDA-MB-435 melanoma
SW-620 colon = system: SW-620 colon
MCF7 breast = system: MCF7 breast
HCT-116 colon = system: HCT-116 colon
HCC-2998 colon = system: HCC-2998 colon
KM12 colon = system: KM12 colon
MDA-MB-468 breast = system: MDA-MB-468 breast

Measured: growth

C[C@H]1[C@@H](CC(=O)N[C@@H](Cc2coc3ccccc23)B(O)O)O[C@@H]2OC3(C)CC[C@H]4[C@H](C)CC[C@@H]1[C@@]24O3
active: RPMI-8226 leukemia -4.75% | OVCAR-5 ovarian -26.1% | IGROV1 ovarian 9.89% | OVCAR-3 ovarian 3.84% | HS 578T breast -0.841% | BT-549 breast -72.8% | MDA-MB-435 melanoma -75.8% | SW-620 colon 3.32% | HCT-116 colon -56.6% | HCC-2998 colon -83.1% | KM12 colon 0.198% | MDA-MB-468 breast -49.6%
inactive: SR leukemia 29.6% | OVCAR-8 ovarian 47.1% | OVCAR-4 ovarian 33% | SK-OV-3 ovarian 58.8% | NCI/ADR-RES ovarian 19.5% | T-47D breast 27.1% | MCF7 breast 24.4%

Cn1ncc2c(N)nc(Oc3ccccc3-c3ccccc3)nc21
active: SR leukemia -4.14% | NCI/ADR-RES ovarian -9.01% | BT-549 breast -1.44% | MDA-MB-435 melanoma -38.2% | MCF7 breast 9.1% | MDA-MB-468 breast -24.1%
inactive: RPMI-8226 leukemia 19.4% | OVCAR-8 ovarian 36.2% | OVCAR-5 ovarian 66.8% | OVCAR-4 ovarian 58.3% | SK-OV-3 ovarian 110% | IGROV1 ovarian 38.6% | OVCAR-3 ovarian 27.9% | HS 578T breast 40.9% | T-47D breast 31.9% | SW-620 colon 25.2% | HCT-116 colon 15.6% | HCC-2998 colon 62.2% | KM12 colon 24%

O=C1CCC(N2C(=O)c3cccc(NCCOCCOCCOCCC(=O)NCCCC(=O)NC(c4ccc5c(c4)OCO5)c4cc(Cl)c5cccnc5c4O)c3C2=O)C(=O)C1 (configuration not stated)
inactive: RPMI-8226 leukemia 16.1% | OVCAR-8 ovarian 32.7% | OVCAR-5 ovarian 63.8% | OVCAR-4 ovarian 60.2% | SK-OV-3 ovarian 51.1% | IGROV1 ovarian 15.8% | OVCAR-3 ovarian 10.9% | HS 578T breast 64.6% | NCI/ADR-RES ovarian 92.4% | T-47D breast 16% | BT-549 breast 11.3% | MDA-MB-435 melanoma 47.4% | SW-620 colon 39% | MCF7 breast 10.9% | HCT-116 colon 28.3% | HCC-2998 colon 30% | KM12 colon 13.4%
active: SR leukemia 5.36% | MDA-MB-468 breast -33.9%

COc1ccc2[nH]c(O)c(N=Nc3nc(-c4ccc(Cl)cc4)cs3)c2c1
active: SR leukemia 5.78% | OVCAR-8 ovarian -64.4% | OVCAR-4 ovarian -49.9% | SK-OV-3 ovarian -38.4% | IGROV1 ovarian -3.99% | OVCAR-3 ovarian -90.4% | HS 578T breast 9.33% | NCI/ADR-RES ovarian -37.4% | T-47D breast -21.5% | SW-620 colon 2.98% | MCF7 breast -19% | HCT-116 colon -74.9% | HCC-2998 colon 1.1% | KM12 colon 4.66% | MDA-MB-468 breast -60.8%
inactive: RPMI-8226 leukemia 13.1% | OVCAR-5 ovarian 10.3% | BT-549 breast 25.9% | MDA-MB-435 melanoma 33.2%

COc1ccc(-c2nc3ccc(-c4nnc(SCC(=O)Nc5ccc(/C(C)=N\O)cc5)o4)cc3[nH]2)cc1
active: HS 578T breast 6.55% | BT-549 breast -62.3%
inactive: SR leukemia 47.9% | RPMI-8226 leukemia 36.5% | OVCAR-8 ovarian 55.4% | OVCAR-5 ovarian 113% | OVCAR-4 ovarian 83.3% | SK-OV-3 ovarian 80.1% | IGROV1 ovarian 69.6% | OVCAR-3 ovarian 63.3% | NCI/ADR-RES ovarian 108% | T-47D breast 53.1% | MDA-MB-435 melanoma 14.5% | SW-620 colon 96.2% | MCF7 breast 37% | HCT-116 colon 70.5% | HCC-2998 colon 126% | KM12 colon 37.6% | MDA-MB-468 breast 100%

CCCCCCCCc1ccc(C(=O)Nc2ccc(C)cc2C(=O)O)cc1
inactive: SR leukemia 90% | RPMI-8226 leukemia 63.5% | OVCAR-8 ovarian 94.1% | OVCAR-5 ovarian 109% | OVCAR-4 ovarian 99.8% | SK-OV-3 ovarian 100% | IGROV1 ovarian 83.9% | OVCAR-3 ovarian 94% | HS 578T breast 105% | NCI/ADR-RES ovarian 94.1% | T-47D breast 94% | BT-549 breast 104% | MDA-MB-435 melanoma 104% | SW-620 colon 103% | MCF7 breast 85.2% | HCT-116 colon 75.5% | HCC-2998 colon 106% | KM12 colon 50.3% | MDA-MB-468 breast 70.5%

Nc1cc2ccccc2c(=O)n1NC(=O)c1ccc(Br)cc1
active: MDA-MB-468 breast -54.9%
inactive: SR leukemia 72.5% | RPMI-8226 leukemia 92.1% | OVCAR-8 ovarian 98.6% | OVCAR-5 ovarian 97.8% | OVCAR-4 ovarian 91% | SK-OV-3 ovarian 115% | IGROV1 ovarian 101% | OVCAR-3 ovarian 79.2% | HS 578T breast 102% | NCI/ADR-RES ovarian 93% | T-47D breast 94.8% | BT-549 breast 136% | MDA-MB-435 melanoma 103% | SW-620 colon 98.4% | MCF7 breast 74.6% | HCT-116 colon 95.1% | HCC-2998 colon 97.5% | KM12 colon 92.7%

Clc1ccc(-c2nc3ccc(-c4nnc(SCc5ccccc5)o4)cc3[nH]2)cc1
active: OVCAR-8 ovarian 8.94% | OVCAR-4 ovarian 3.57% | OVCAR-3 ovarian -1.55% | NCI/ADR-RES ovarian -9.86% | T-47D breast 7.8% | MCF7 breast 8.62% | HCT-116 colon 2.75%
inactive: SR leukemia 23.3% | RPMI-8226 leukemia 27.7% | OVCAR-5 ovarian 32.4% | SK-OV-3 ovarian 83.1% | IGROV1 ovarian 27.1% | HS 578T breast 48.7% | BT-549 breast 58.7% | MDA-MB-435 melanoma 62.6% | SW-620 colon 12.9% | HCC-2998 colon 39.4% | KM12 colon 35.5% | MDA-MB-468 breast 11%
